# Shown are actives, neighbours in structure and some others; about 22% of the full set was active somewhere.
# E-sel TNF inh: blocks E-selectin expression induced by TNF alpha; HUVEC TNFa-induced E-selectin immunofluorescence, high content; inhibition, % at 2 µM; 120,000 compounds, 0.71% hits; AID 1246;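 active = inhibition above the batch mean plus 3 SD, and confirmed as a hit on visual image review, cut at about 43% in these data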;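 also: 0% = TNF-stimulated DMSO wells and 100% = unstimulated control wells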
# CYP2C9 inh: human CYP2C9 inhibition | P11712 | CYP2C9 Supersomes, luciferin-H conversion, luminescence | inhibition, % at 5 µM | 96,000 compounds, 20% hits | AID 777;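 active = blocking of liver enzyme CYP2C9 beyond about 50% at 5 µM, limit read from the data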
# F-actin modifier: alters cytoskeleton assembly in HUVEC cells; HUVEC TNFa F-actin phalloidin imaging, high content; inhibition, % at 2 µM; 91,000 compounds, 0.18% hits;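 active = inhibition above the batch mean plus 3 SD and confirmed as a hit by visual image inspection, cut at about 30% in these data, passing the limit was not always enough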
# CYP2C19 inh: blocks human cytochrome P450 2C19; P33261; CYP2C19 Supersomes, luciferin-H EGE luminescence, 30 min; inhibition, % at 5 µM; 96,000 compounds, 21% hits; AID 778;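 active = CYP2C19 inhibition above a set limit at 5 µM in the primary screen, cut at about 50% in these data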;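 also: plate controls were negative control wells for no effect and 2.5 mM tranylcypromine positive control for full effect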
# Target sequence (P33261 whole entry, looked up): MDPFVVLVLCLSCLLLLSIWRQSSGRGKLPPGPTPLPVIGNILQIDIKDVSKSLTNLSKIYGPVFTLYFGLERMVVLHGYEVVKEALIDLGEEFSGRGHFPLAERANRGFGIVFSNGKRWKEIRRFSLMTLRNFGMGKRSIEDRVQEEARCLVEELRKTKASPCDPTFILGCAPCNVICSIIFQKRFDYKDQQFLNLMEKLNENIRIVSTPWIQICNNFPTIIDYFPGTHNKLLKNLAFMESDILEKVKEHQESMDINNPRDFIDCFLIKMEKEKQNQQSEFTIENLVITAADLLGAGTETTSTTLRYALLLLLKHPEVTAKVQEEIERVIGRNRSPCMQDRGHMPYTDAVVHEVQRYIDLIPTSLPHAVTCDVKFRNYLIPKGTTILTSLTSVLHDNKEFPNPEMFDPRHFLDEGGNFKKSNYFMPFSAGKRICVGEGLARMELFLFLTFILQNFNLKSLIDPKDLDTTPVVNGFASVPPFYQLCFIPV
# CYP2C19 activ: activators of human cytochrome P450 2C19. AID 1025. recombinant CYP2C19, luciferin-H EGE luminescence; hits give high values; 0 = fully inhibited enzyme, 1 = untreated enzyme. P33261. activation factor at 5 µM. 96,000 tested, under 10 active;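 active = activation factor of at least 2 at 5 µM in the primary screen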;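 also: 0 = wells with 2.5 mM tranylcypromine and 1 = vehicle-only wells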
# CYP2C9 act: CYP2C9 (human) activation; recombinant CYP2C9, luciferin-H conversion, luminescence; hits give high values; factor 1 = untreated enzyme, 0 = blocked; activation factor at 5 µM; 96,000 compounds, 1.4% hits;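 active = activation factor of 2 or more for CYP2C9 at a 5 µM dose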;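 also: 0 = sulfaphenazole-blocked wells and 1 = vehicle-only wells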
# Active calls of the source: *; nt = not tested or not shown.
SMILES,E-sel TNF inh,CYP2C9 inh,F-actin modifier,CYP2C19 inh,CYP2C19 activ,CYP2C9 act
CC(=O)N(C)c1nc(-c2ccc(Cl)cc2)cs1,16.2,-7.5,-18.9,-16.2,1.2,1.1
Cc1c(NC(=O)c2ccccc2NS(=O)(=O)c2ccc(F)cc2)c(=O)n(-c2ccccc2)n1C,-24.4,51.6*,1.2,24.8,0.8,0.5
CC(C)(C)/C(Cn1cncn1)=N\OC(=O)Nc1ccc(Cl)cc1,-13.6,nt,nt,nt,nt,nt
Cc1ccccc1-c1nnn(CC(=O)NCc2ccc3c(c2)OCO3)n1,2.4,81.9*,-30.8,47.4,0.5,0.2
CCN1CCCC1CNC(=O)C1CCN(C(=O)c2cc3sccc3n2Cc2ccc(F)cc2)CC1 (stereo not drawn),0.3,nt,nt,nt,nt,nt
Cc1cccc(NC(=O)CCn2nc(C)cc2C)c1,nt,-159.6,nt,71.3*,0.3,2.6*
COc1ccc(CN2C(=O)CN(C3CCCCCC3)C(=O)C2c2ccc(OC)c(OC)c2)cc1 (stereo not drawn),-13.8,7.5,0.1,18.5,0.8,0.9
O=C(NCCCN=C1NS(=O)(=O)c2ccccc21)c1ccc(S(=O)(=O)N2CCCCC2)cc1,-13.6,53.5*,21.1,18.9,0.8,0.5
O=C(NCC(=O)N(c1ccccc1)C(C(=O)NC1CCCC1)c1ccncc1)c1ccco1 (stereo not drawn),2.4,nt,-6.3,nt,nt,nt
CCOC(=O)c1nnc(-c2ccccc2)nc1Sc1ccccc1Cl,12.2,53.5*,-5.3,20.0,0.8,0.5
CCOC(=O)NCc1cc(-c2nn(C)c(=O)c3ccccc23)ccc1C,-8.9,78.3*,-20.8,68.6*,0.3,0.2
COc1ccc(OC)c(CNC(=O)CCN2C(=O)COc3ccccc32)c1,-8.9,-34.2,-5.2,69.9*,0.3,1.3
CCOc1ccc(OCC)c(NS(=O)(=O)c2ccc3c(c2)CCN3C(=O)C2CCC2)c1,7.5,79.3*,-4.2,33.4,0.7,0.2
COCCCNC(=O)COc1ccc(S(=O)(=O)NCc2ccccc2)cc1Cl,91.6*,nt,nt,nt,nt,nt
O=C(NCc1ccc(Cl)cc1)c1cc(-c2cccs2)on1,nt,59.5*,-14.0,51.0*,0.5,0.4
O=C(OCCN=C1NS(=O)(=O)c2ccccc21)c1ccncc1,9.9,77.6*,-6.5,-18.6,1.2,0.2
CN(C)S(=O)(=O)c1ccc(C(=O)Oc2cc(=O)[nH]c3ccccc23)cc1,2.1,11.7,-9.2,14.3,0.9,0.9
Cc1ccn2c(NC(=O)C(C)(C)Oc3ccc(Cl)cc3)c(-c3cccs3)nc2c1,7.3,nt,nt,nt,nt,nt
O=C(O)/C=C/C(=O)NCCc1ccccc1,4.2,nt,nt,nt,nt,nt
N#Cc1ccc(Cn2c(=O)c(C#N)c3n(c2=O)CCC3)cc1,5.5,-19.0,-33.3,89.4*,0.1,1.2
O=C(COc1ccc(-c2ccccc2)cc1)N/N=C/c1cc(O)ccc1Br,18.9,nt,nt,nt,nt,nt
Cc1ccc2occ(C(=O)c3ccco3)c(=O)c2c1,-32.2,-44.4,nt,3.2,1,1.4
COC(=O)c1cc(Br)c(=O)n(Cc2ccc(C(=O)O)cc2)c1,-3.4,-5.3,10.9,-14.2,1.1,1.1
O=C1C2C(C(=O)N1/N=C/c1ccco1)C1C=CC2C12CC2 (stereo not drawn),-3.0,7.1,11.0,99.1*,0,0.9
COc1cccc(CNS(=O)(=O)/C=C/c2ccc3c(c2)OCO3)c1,nt,69.1*,nt,98.8*,0,0.3
SMILES,E-sel TNF inh,CYP2C9 inh,F-actin modifier,CYP2C19 inh,CYP2C19 activ,CYP2C9 act
COc1cccc(-n2c(C)c(C(C)=O)c(C(C)=O)c2C)c1,-15.5,78.4*,-8.8,77.0*,0.2,0.2
CCc1ccc(N/C(SCc2cccc(F)c2)=C(/C#N)C(=O)NCc2ccco2)cc1,5.7,68.2*,-8.6,54.7*,0.5,0.3
CCN(CC)CCOC(=O)C1c2ccccc2Oc2ccccc21,-1.7,-9.4,-7.5,30.0,0.7,1.1
COC(=O)C1=CNC=C(C(=O)OC)C1c1ccc(Cl)cc1,-12.9,74.9*,13.0,74.7*,0.3,0.3
C=CCN(c1ccccc1)S(=O)(=O)c1ccc2c(c1)oc(=O)n2C,nt,21.6,4.6,86.9*,0.1,0.8
c1ccc(-c2cc(N3CCCCCC3)n[nH]2)cc1,8.1,23.5,-28.9,21.6,0.8,0.8
COc1ccccc1N1CCN(C(=O)c2cc3cc(Br)ccc3oc2=O)CC1,-0.6,14.1,-0.5,59.2*,0.4,0.9
COc1cc(C)nc(N2CCCC(C(=O)Nc3cccc(Cl)c3C)C2)n1 (stereo not drawn),-46.6,40.0,nt,29.5,0.7,0.6
Cc1nnc(NCc2ccncc2)c2ccccc12,-7.8,12.5,-78.8,16.6,0.8,0.9
COc1ccc(CCNC(=O)C23CN(Cc4ccccc4)CC2C(c2ccc([N+](=O)[O-])cc2)=NO3)cc1 (stereo not drawn),nt,59.4*,12.9,80.6*,0.2,0.4
COc1cc2c(cc1NC(=O)CN1C(=O)NC3(CCc4ccccc43)C1=O)oc1ccccc12 (stereo not drawn),-18.9,38.4,nt,2.2,1,0.6
CC(=O)c1cccc(NC(=O)CN(Cc2ccccc2)S(C)(=O)=O)c1,-8.5,37.5,6.6,75.6*,0.2,0.6
O=C(Nc1nccs1)c1cccc(S(=O)(=O)N2CCOCC2)c1,-7.2,nt,nt,nt,nt,nt
COc1ccc(NS(=O)(=O)c2cccc(C(=O)N/N=C(\C)c3ccncc3)c2)cc1,4.5,nt,nt,nt,nt,nt
COc1ccccc1NC(=O)CN1CCC(C(=O)c2ccc(F)cc2)CC1,-11.9,-11.0,-4.8,52.1*,0.5,1.1
Clc1cccc(CSc2nnc(-c3sccc3-n3cccc3)o2)c1,81.5*,-9.2,nt,34.3,0.7,1.1
CSc1cccc(NC(=O)CN(c2ccc(C)cc2C)S(C)(=O)=O)c1,nt,62.1*,-33.5,94.6*,0.1,0.4
CCOC(=O)c1cc(-c2cccs2)nc2onc(C)c12,nt,24.7,-22.2,27.1,0.7,0.8
COc1ccc(Oc2c(-c3ccc(O)cc3O)n[nH]c2C)cc1,32.9,100.4*,8.7,100.4*,0,0
CC(OC(=O)Cc1coc2cc3c(cc12)CCC3)C(=O)NCc1ccc2c(c1)OCO2 (stereo not drawn),17.2,13.2,1.5,17.2,0.8,0.9
COc1ccc(Nc2nc(-c3c[nH]c4ccccc34)cs2)cc1,8.7,nt,nt,nt,nt,nt
COc1ccccc1NC(=O)COc1ccc(/C=N/n2cnnc2)cc1OC,8.8,71.6*,29.7,56.0*,0.4,0.3
Cc1cc(=O)oc2cc(NC(=O)C3COc4ccccc4O3)ccc12 (stereo not drawn),nt,-9.4,-11.3,10.1,0.9,1.1
CC(=O)C1=C(O)C(=O)N(c2nccs2)C1c1ccccc1 (stereo not drawn),-6.3,17.6,nt,13.6,0.9,0.8
N#Cc1c2n(c(=S)n(-c3ccccc3)c1=O)CCCCC2,-11.2,nt,nt,nt,nt,nt
CCCc1cc(=O)[nH]c(SCc2cccnc2)n1,-12.3,nt,-11.7,nt,nt,nt
Cc1cc(SCC(N)=O)nc(SCC(=O)c2ccccc2)n1,9.8,3.9,21.4,19.8,0.8,1
CNC(=O)C1=C(C)Nc2nc3ccccc3n2C1c1cccc(OC)c1 (stereo not drawn),5.8,-3.7,2.9,18.5,0.8,1
Cc1nc(N2CCN(C(=O)COc3ccccc3)CC2)c2c(C)c(C)sc2n1,-0.9,92.6*,6.2,36.0,0.6,0.1
CCC1CCCCN1CCCNC(=O)CNC(=O)Cn1ccc2ccccc2c1=O (stereo not drawn),nt,-17.7,5.8,-7.5,1.1,1.2
